# In PubChem BioAssay AID540332 (The Scripps Research Institute Molecular Screening Center, 2011):
# A number with no mark means an inactive call. The rule behind the calls is not given here.
# Tested on: Rolipram
# Test: selectivity profile across receptors and CYP450s – biochemical, Ricerca HitProfilingScreen, CYP450, set 2, selectivity assay for S1P4 agonist project, profiling panel (AID 540332)
# Conditions: at 30 µM; stronger effect = higher value
compound,measurement,value
COCCN=C1S/C(=C\c2cc(C)n(-c3ccc(F)cc3F)c2C)C(=O)N1C,inhibition,15%
